# KB-3-1 tox – KB-3-1 parental cell cytotoxicity; KB-3-1 viability, CellTiter-Glo ATP luminescence, 72 h; Potency, µM (series often up to 46.1 µM), hits mostly cytotoxic; 400,000 tested, 1.4% active; note: nearly all actives have a fitted effect of over 60% in size
#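 Multi-concentration cytotoxicity screen in KB-3-1 cells grown in DMEM lacking phenol red with 10% FBS. After 72 h at 37 °C with compound, ATP-dependent luminescence was recorded.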
# HT1080NT lethal – kills 2HG-producing HT-1080-NT fibrosarcoma cells | Potency, µM (highest dose often 46.1 µM), for inactives: at the highest dose activity, negative = less viability, usual class: cytotoxic | HT-1080-NT fibrosarcoma viability, CellTiter-Glo ATP luminescence, 48 h | 360,000 tested, 1.6% active | AID 686970;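 note: NT is the 2HG producing partner of a matched IDH1 knockdown line; 0% = DMSO-treated cells and -100% = media-only wells without cells; nearly all actives have a fitted effect of over 55% in size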
#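 Toxicity toward the 2HG-producing NT line was scored as %Activity, normalised to DMSO and no-cell wells, from CellTiter-Glo luminescence after 48 hours' treatment.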
# HT1080 IDH1KD tx – HT-1080 IDH1 knockdown cell toxicity (counter line) | HT-1080 IDH1 knockdown viability, ATP luminescence, 48 h | Potency, µM (highest dose often 46.1 µM), inactives show at the top dose activity, negative = toxicity, most hits filed as cytotoxic | 360,000 tested, 2% active;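 note: 0% = DMSO wells and -100% = cell-free medium wells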
#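 Cytotoxicity counter-line: IDH1KD HT-1080, 48 h, CellTiter-Glo. Curves classed by r2, magnitude and activity.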
# KB-V1 MDR tox – kills drug-selected multidrug resistant KB-V1 cells | KB-V1 MDR cells viability, CellTiter-Glo, 72 h | Potency, µM (doses to about 46.1 µM), usual class: cytotoxic | 400,000 tested, 3.4% active | AID 1347076; note: nearly all actives have a fitted effect of over 60% in size
#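 Potencies derive from concentration-effect curves fitted to normalized luminescence (CellTiter-Glo) of KB-V1 cells treated for 72 h at 37 degrees C in phenol-red-free DMEM containing 10% FBS.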
# * = called active by the depositor; i = inactive; u = inconclusive; x = no result shown. Rows were chosen to be rich in hits. Some 5.7% of all compounds tested hit in one or more screens of this group. Calls come from the whole dose curve; as a rule, active = well fitted curve in the direction sought with a large enough effect; inconclusive = small, poorly fitted or top-dose-only effect, or another doubt; inactive = no such curve, though single readings can be large; an effect the other way counts as inactive or inconclusive. Unless noted, % is set by controls: 0 for no effect and ±100 for the full control effect; potency is the fitted concentration of half-maximal effect.
SMILES,KB-3-1 tox,HT1080NT lethal,HT1080 IDH1KD tx,KB-V1 MDR tox
Nc1n[nH]c2cccc(Cl)c12,i,-1%,0%,i
CCN(CC)CCOC(=O)c1ccc(NC(=O)c2cc3c(s2)-c2ccccc2OC3)cc1,i,x,x,i
COc1ccc(CN2C(=O)N(c3ccccc3)C(=O)C2c2ccccc2)cc1COc1ccc(NC(C)=O)cc1 (configuration not stated),x,0%,7%,x
COc1ccc(F)cc1CSc1nnnn1-c1ccc(O)cc1,i,-29%,-24%,16µM*
CCOc1ccc(-c2nc(N)ncc2-c2ccccc2)c(O)c1,15µM*,u,u,u
CCC(CO)[n+]1c(C)cc(/C=C2\Sc3ccccc3N2Cc2ccccc2)cc1C (configuration not stated),1.6µM*,3.3µM*,3.3µM*,i
CN(C)C(=O)CCC(=O)N1CCCC(C(=O)c2ccc3c4c(cccc24)CC3)C1 (configuration not stated),i,-18%,-1%,i
CCOc1ccc(S(=O)(=O)N/N=C2/CC(c3ccccc3)Oc3ccccc32)cc1 (configuration not stated),u,-5%,-23%,18µM*
O=C(COC(=O)c1ccc(NS(=O)(=O)c2cccs2)cc1O)NCc1ccccc1,5.8µM*,2.6µM*,3.7µM*,13µM*
Cc1ccc(C)c(N2CCN(C(=O)c3cc4c(=O)oc5ccccc5c4s3)CC2)c1,i,x,x,i
Cc1ccc(SCc2cc(=O)[nH]c(Nc3nc(C)c4ccccc4n3)n2)cc1,i,-19%,-13%,9.2µM*
O=C(C1CC1)N(CCc1ccccc1)Cc1nc2ccccc2c(=O)[nH]1,i,-2%,-5%,16µM*
Cc1ccc(CS(=O)(=O)c2ncc(Cl)c(C(=O)Nc3ccc(OC(F)F)cc3)n2)cc1,23µM*,16µM*,u,18µM*
COc1ccc(Br)cc1C1=CC(=O)C[C@H](c2ccc(F)cc2)C1,i,-17%,-23%,16µM*
CNC(=O)OCc1nc(SSC(C)(C)C)n(C)c1COC(=O)NC,u,u,18µM*,i
Nc1cc(=O)[nH]c(SCCSc2ccc(F)cc2)n1,u,-12%,-11%,u
CC(c1ccccc1)N1CCC(CNC(=S)Nc2cccc(Cl)c2)C1 (configuration not stated),i,18µM*,18µM*,i
Cc1cc(-n2c(SCC(=O)NCCC3=CCCCC3)nc3n[nH]c(C)c3c2=N)ccc1Cl,i,18µM*,u,i
COc1ccccc1NC(=O)C/C(N)=N/OCC(=O)Nc1cccc(Cl)c1,i,8%,12%,18µM*
O=S(=O)(c1cccc2ccccc12)N1CCN(c2nc(-c3cccs3)nc3ccccc23)CC1,x,7%,20%,x
COc1ccc(-c2cc(C(F)(F)F)nc(SCCC(=O)Nc3ccc(OC)c(OC)c3)n2)cc1,i,x,x,i
O=S(=O)(c1ccccc1)c1nnn2c1nc(NCc1ccc(F)cc1)c1sccc12,i,x,x,u
CC(=O)c1cccc(NC(=S)NC(=O)c2ccccc2Br)c1,i,-5%,6%,21µM*
COc1ccc(-c2nn(-c3ccccc3)cc2/C=C/C(=O)N2CCN(c3ccccn3)CC2)cc1,i,2%,-5%,15µM*
CCOC(=O)C1=C(CNCc2ccccc2)NC(=O)NC1c1ccc(C)cc1 (configuration not stated),i,x,x,i
SMILES,KB-3-1 tox,HT1080NT lethal,HT1080 IDH1KD tx,KB-V1 MDR tox
Cc1cc(C(=O)NCc2cc(F)cc3c2OCOC3)nn1C,i,6%,-4%,i
Cc1cc(C)cc(OCC(=O)N2N=C(C(F)(F)F)CC2(O)C(C)(C)C)c1 (configuration not stated),u,18µM*,16µM*,u
COc1cccc(C2C(C(=O)Nc3ccc(Cl)cc3)=C(C)Nc3c(C(=O)Nc4ccccc4)cnn32)c1OC (configuration not stated),i,x,x,i
Cc1ccc(-n2nc(C)c3c(C)cc(=O)n(CC(=O)NCc4ccc(OC(C)C)cc4)c32)cc1,i,x,x,i
CCc1cccc(C)c1NC(=O)CN1C(=O)c2ccccc2Sc2ncccc21,i,x,x,i
CC(=O)Nc1ccc(/C=C/c2ccccn2)cc1,u,x,x,i
Nc1ccccc1SSc1ccccc1N,i,u,23µM*,i
Cc1ccc(S(=O)(=O)NCc2ccc(C(=O)N3CCc4ccccc4C3)cc2)cc1,i,2%,17%,4.6µM*
Cc1nc(NC(=O)/C=C/c2ccccc2)n[nH]1,u,9.2µM*,18µM*,u
O=C(CNC(=O)c1ccco1)N/N=C/c1cc(Br)ccc1O,u,u,26µM*,u
Cc1nc2ccc(S(=O)(=O)Nc3ccccc3C)cc2s1,u,u,u,18µM*
Cc1ccc2c(/C=C/c3ccc(N(C)C)cc3)ccnc2c1C,i,x,x,u
O=C1C[C@H]2C=CCc3cccc(c32)CN1Cc1ccc(Br)cc1,i,x,x,u
COc1ccccc1CNC(=O)CSc1ncc2c(n1)-c1cc(Cl)ccc1N(Cc1ccccc1)S2(=O)=O,i,x,x,i
CC(C)(C)OC(=O)N[C@@H](Cc1ccccc1)c1nnc(SCC(=O)c2ccc(Cl)cc2)o1,i,u,u,16µM*
COc1ccc(Cc2c(-c3cccc(Cl)c3)nc3c(C)cc(Br)cn23)c(C)c1,u,21µM*,23µM*,i
CCC1(C)Cc2c(sc3nnn(CC(=O)Nc4ccccc4C)c(=O)c23)CO1 (configuration not stated),i,-1%,-11%,15µM*
CCCOc1cccc(C2c3c(oc4ccc(F)cc4c3=O)C(=O)N2Cc2ccc3c(c2)OCO3)c1 (configuration not stated),i,x,x,i
C=CCNC(=S)N/N=C/c1ccc(C)cc1C,u,23µM*,16µM*,u
O=C(NN=C1c2ccccc2-c2ccccc21)c1ccccn1,i,u,u,5.2µM*
Cc1ccc(NC(=O)/C(C#N)=C/c2cc(C)n(-c3ccc(F)cc3)c2C)cc1C,i,x,x,i
CCCCC1(Cc2ccc([N+](=O)[O-])cc2)C(=O)N(c2ccccc2)N(c2ccccc2)C1=O,u,-19%,u,16µM*
CC(C(=O)c1ccccc1)[n+]1ccc(Cl)c2ccc(Cl)cc21 (configuration not stated),i,x,x,i
CN(C)CC(O)COc1cccc(OCC(O)CN(C)C)c1 (configuration not stated),i,0%,12%,i
Cn1ncc2c(N3CCC(Cc4ccccc4)CC3)ncnc21,u,-25%,u,4.6µM*
SMILES,KB-3-1 tox,HT1080NT lethal,HT1080 IDH1KD tx,KB-V1 MDR tox
Cc1ccc(NC(=O)COc2ccccc2C(=O)Nc2ccccc2)cc1,i,x,x,i
COc1cc(Cn2c3ccc(NC(=O)CCc4cccnc4)cc3c(=O)n2C)ccc1F,i,0%,-9%,i
CC1(C(=O)NCCc2c[nH]c3ccccc23)CCN1Cc1ccccc1OC(F)F (configuration not stated),u,23µM*,u,i
Cn1c(=O)oc2cc(S(=O)(=O)N3CCCC(C(=O)N4CCN(c5cccc(Cl)c5)CC4)C3)ccc21 (configuration not stated),21µM*,x,x,i
Cc1nn(C)cc1CNC(=O)c1cc2n(n1)C(C(F)(F)F)CC(c1cccs1)N2 (configuration not stated),i,5%,-6%,u
O=C(NCC(c1cccs1)S(=O)(=O)c1cccs1)c1cccc(F)c1 (configuration not stated),i,x,x,i
COc1ccccc1NC(=O)Nc1nc(C(N)CCc2ccccc2)cs1 (configuration not stated),i,23µM*,u,i
O=C(NC(NC(=S)N1CCOCC1)C(Cl)(Cl)Cl)c1ccc(Cl)cc1 (configuration not stated),i,-28%,u,13µM*
